The values that follow come from article PMC8769072, “Proteome‐scale mapping of binding sites in the unstructured regions of the human proteome” (Molecular Systems Biology, 2022).

Chain of KPNA4 68-487, O00629 (O00629 68-487): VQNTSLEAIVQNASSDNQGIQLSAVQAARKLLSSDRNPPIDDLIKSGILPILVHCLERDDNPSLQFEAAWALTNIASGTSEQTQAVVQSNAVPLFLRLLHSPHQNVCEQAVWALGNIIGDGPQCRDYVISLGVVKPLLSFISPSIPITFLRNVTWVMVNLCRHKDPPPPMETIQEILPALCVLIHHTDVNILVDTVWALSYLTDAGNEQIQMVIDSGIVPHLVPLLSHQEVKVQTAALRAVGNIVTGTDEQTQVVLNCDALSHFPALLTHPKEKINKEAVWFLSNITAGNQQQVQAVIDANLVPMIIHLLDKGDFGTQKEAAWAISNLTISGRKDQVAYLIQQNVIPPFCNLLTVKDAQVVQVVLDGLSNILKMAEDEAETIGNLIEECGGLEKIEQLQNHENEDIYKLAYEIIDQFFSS
Chain of KEAP1 321-609, Q14145 (Q14145 321-609): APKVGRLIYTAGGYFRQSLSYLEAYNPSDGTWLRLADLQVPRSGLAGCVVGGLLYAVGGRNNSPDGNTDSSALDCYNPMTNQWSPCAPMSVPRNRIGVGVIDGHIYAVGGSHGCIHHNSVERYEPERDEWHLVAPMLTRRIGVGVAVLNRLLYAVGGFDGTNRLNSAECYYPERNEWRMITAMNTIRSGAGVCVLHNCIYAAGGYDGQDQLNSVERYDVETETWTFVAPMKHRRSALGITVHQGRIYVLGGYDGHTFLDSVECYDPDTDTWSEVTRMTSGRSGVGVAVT
Chain of EPS15 121-215, P42566 (P42566 121-215): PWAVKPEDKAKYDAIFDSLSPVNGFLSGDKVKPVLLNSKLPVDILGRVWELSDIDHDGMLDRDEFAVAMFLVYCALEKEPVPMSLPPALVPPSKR

Consider TPLMNPFRLENVTVSE [TMEM114, B3SHH9], for which the “selected by phage display” value in the test with EPS15 121-215, P42566 is “confidence 4 (active)”.
Take PSPETGEAKRSAFVEV [PRDM8, Q9NQV8]: the “selected by phage display” value in the test with KEAP1 321-609, Q14145 was “confidence 3 (active)”.
On the same count and under the same terms, the value for FALEYEADSGEVTSVI [C2orf68, Q2NKX9] was “confidence 2 (active)”.
RGLKRSLSEMEIGMVV [SRF, P11831]: the “selected by phage display” value in the test with KPNA4 68-487, O00629 was “confidence 2 (active)”.
Turning to GGNPFASVGSSSSSGE [UBQLN2, Q9UHD9], the “selected by phage display” value with EPS15 121-215, P42566 was “confidence 2 (active)”.
For WKRDSSGNKIMHPVSG [NUDT9, Q9BW91], in the test with KPNA4 68-487, O00629, the “selected by phage display” value is “confidence 2 (active)”.
On the same count and under the same terms, the value for EDSIEPPHKRLALSSE [DMTF1, Q9Y222] was “confidence 3 (active)”; that for GLKRPASQDFEYLQEE [NRK, Q7Z2Y5] was “confidence 2 (active)”.
Take TDELLRHPVTGEVVER [C6orf132, Q5T0Z8]: the “selected by phage display” value with KEAP1 321-609, Q14145 was “confidence 4 (active)”.
Consider AEQSKRPRLEVGHQGV [EP400, Q96L91], for which, in the test with KPNA4 68-487, O00629, the “selected by phage display” value is “confidence 3 (active)”.
The same measure, in the same setting: the value for AGVKRSAAEMYGSVTE [HNRNPC, P07910] was “confidence 3 (active)”.
GVKRTYSEVYPGQQYL [ZMIZ2, Q8NF64]: in the test with KPNA4 68-487, O00629, the “selected by phage display” value is “confidence 3 (active)”.
Consider HEISLKRSYESVEGNI, for which the “selected by phage display” value in the test with KPNA4 68-487, O00629 was “confidence 3 (active)”.
GNPFMGVSATAVSSSS [CHD8, Q9HCK8]: the “selected by phage display” value with EPS15 121-215, P42566 was “confidence 2 (active)”.
Still for that read-out and setting: the result for NPFLPYISDTGTTPPE [DRAM1, Q8N682] reads “confidence 4 (active)”; that for NPFLNGNVPVMPSLDE [SH3BP4, Q9P0V3], “confidence 4 (active)”.
On to GLNPFGDSTHAAAAAA [ZIC3, O60481], for which, in the test with EPS15 121-215, P42566, the “selected by phage display” value is “confidence 2 (active)”.
For the molecule ESPSVKRMRLSEGWAT [MEF2C, Q06413], the “selected by phage display” value with KPNA4 68-487, O00629 was “confidence 2 (active)”.
On to LNQGNPFIATSGPGHL [CHD7, Q9P2D1], for which the “selected by phage display” value in the test with EPS15 121-215, P42566 is “confidence 2 (active)”.
Consider ELKRKLEQEQKLVEVL [MKL2, Q9ULH7], for which, in the test with KPNA4 68-487, O00629, the “selected by phage display” value was “confidence 3 (active)”.
AIKRGYDDLQTIVPTA [MLX, Q9UH92]: the “selected by phage display” value with KPNA4 68-487, O00629 was “confidence 2 (active)”.
With NPFSVSNPNPLLPSPA [RBM20, Q5T481], the “selected by phage display” value in the test with EPS15 121-215, P42566 was “confidence 2 (active)”.
KRPHQEFGISSQGAYL [PDE3B, Q13370]: the “selected by phage display” value with KPNA4 68-487, O00629 was “confidence 2 (active)”.
Still for that read-out and setting: the value for SLAPVKRTYEQMEFPL [ADNP, Q9H2P0] was “confidence 3 (active)”.
As to LESKRPRLEQVSDSHF, in the test with KPNA4 68-487, O00629, the “selected by phage display” value is “confidence 2 (active)”.
Turning to WTDLENSIVSVERMQD [ABCC6, O95255], the “selected by phage display” value in the test with MAP1LC3A 2-121, Q9H492 is “confidence 3 (active)”; with MAP1LC3B 2-119, Q9GZQ8 it was “confidence 2 (active)”.
In the case of LNPFEVLQIDPEVTDE [DNAJC8, O75937], the “selected by phage display” value in the test with EPS15 121-215, P42566 was “confidence 3 (active)”.
For FDAVTGEFTGMPEQWA [PAK1, Q13153], in the test with KEAP1 321-609, Q14145, the “selected by phage display” value is “confidence 3 (active)”.
As for REHNPESGEEVVTLLE [ZBED9, Q6R2W3], the “selected by phage display” value with KEAP1 321-609, Q14145 is “confidence 2 (active)”.
VEKDKVTGETRVLSST [PALM, O75781]: the “selected by phage display” value in the test with KEAP1 321-609, Q14145 is “confidence 2 (active)”.
For the molecule LENNSETGELQPVLPE [TRIM37, O94972], the “selected by phage display” value with KEAP1 321-609, Q14145 is “confidence 2 (active)”.
With LNPFLTKSSGDVHLSI [PICALM, Q13492], the “selected by phage display” value with EPS15 121-215, P42566 is “confidence 4 (active)”.
As to GPDSFTVLGNSMPSVF [BCL9, O00512], the “selected by phage display” value with MAP1LC3A 2-121, Q9H492 was “confidence 4 (active)”; in the test with MAP1LC3B 2-119, Q9GZQ8 it was “confidence 3 (active)”.
In the case of NPFTTLTDRELEEYRR [ADD1, P35611], the “selected by phage display” value with EPS15 121-215, P42566 was “confidence 3 (active)”.
Take DHQFPAKRPRLSEPQG [HJURP, Q8NCD3]: the “selected by phage display” value with KPNA4 68-487, O00629 is “confidence 2 (active)”.
For the molecule NPFLVAAQDSETDYVT [RTN4, Q9NQC3], the “selected by phage display” value with EPS15 121-215, P42566 was “confidence 2 (active)”.
The same measure, in the same setting: the value for EFGPENPFRTQQMAAP [CDC40, O60508] was “confidence 4 (active)”.
With GGIIDPSTGERFPVTD [PLEC, Q15149], the “selected by phage display” value with KEAP1 321-609, Q14145 was “confidence 4 (active)”.
NPFVPSMPAAPPTLPL [DENND1A, Q8TEH3]: the “selected by phage display” value in the test with EPS15 121-215, P42566 is “confidence 2 (active)”.
With VNPFAQETLFVGNDQV [TMEM108, Q6UXF1], the “selected by phage display” value with EPS15 121-215, P42566 was “confidence 3 (active)”.
For VHTTSKRPRLDPVLAD [FAM90A22P, A8MWA6], the “selected by phage display” value in the test with KPNA4 68-487, O00629 was “confidence 2 (active)”.
Consider GKRPYEAIEAGKAFRY [ZNF471, Q9BX82], for which the “selected by phage display” value with KPNA4 68-487, O00629 is “confidence 2 (active)”.
Turning to QSWLSATLSLATDTMR [MYO18B, Q8IUG5], the “selected by phage display” value with EPS15 121-215, P42566 was “confidence 2 (active)”.
Take TPSEAERWLEEVSQVA [NUMBL, Q9Y6R0]: in the test with EPS15 121-215, P42566, the “selected by phage display” value was “confidence 3 (active)”.
Still for that read-out and setting: the result for NPFSVHTATAVPSGKI [POLA1, P09884] reads “confidence 3 (active)”.
In the case of SPTILGKRSYEQHNGV [MTA1, Q13330], in the test with KPNA4 68-487, O00629, the “selected by phage display” value is “confidence 2 (active)”.
Take QGRPVSVWDVLFSSYL [EPPK1, P58107]: the “selected by phage display” value in the test with EPS15 121-215, P42566 was “confidence 3 (active)”.
As for ELTGEKFLEMANPNVA [MACF1, Q9UPN3], in the test with EPS15 121-215, P42566, the “selected by phage display” value is “confidence 2 (active)”.
Turning to ELKRIKTEDGEGIVIA [FOXK2, Q01167], in the test with KPNA4 68-487, O00629, the “selected by phage display” value was “confidence 2 (active)”.
As for PINPSTGELSTSSSSN [MCC, P23508], the “selected by phage display” value in the test with KEAP1 321-609, Q14145 was “confidence 4 (active)”.
Turning to NPFNSSKLPEGHSSQQ [SYTL2, Q9HCH5], the “selected by phage display” value with EPS15 121-215, P42566 was “confidence 2 (active)”.
Consider DVGLGINPFADGMGAF [ZIC1, Q15915], for which, in the test with EPS15 121-215, P42566, the “selected by phage display” value was “confidence 3 (active)”.
The same measure, in the same setting: the result for DSPGLNASNPFTQLER [DLGAP5, Q15398] reads “confidence 2 (active)”.
As to DMESDIRSWELFLSNV [TTC3, P53804], the “selected by phage display” value in the test with EPS15 121-215, P42566 was “confidence 2 (active)”.
In the case of VLPDALTDGSDVVSDL [CFAP36, Q96G28], in the test with KEAP1 321-609, Q14145, the “selected by phage display” value was “confidence 2 (active)”.
Regarding SNPFMTGAPTGQFPTG [AGFG1, P52594], the “selected by phage display” value in the test with EPS15 121-215, P42566 was “confidence 3 (active)”.
As for DLKRRLDSITSSQSSA [KDR, P35968], the “selected by phage display” value with KPNA4 68-487, O00629 is “confidence 2 (active)”.
With NPFSAAPAATTVVQTH [SAP130, Q9H0E3], the “selected by phage display” value with EPS15 121-215, P42566 was “confidence 3 (active)”.
On to KRPRYDDTVKINSMGG [ZNF318, Q5VUA4], for which the “selected by phage display” value with KPNA4 68-487, O00629 was “confidence 3 (active)”.
MSSSPVKRQRMESALD [TALDO1, P37837]: in the test with KPNA4 68-487, O00629, the “selected by phage display” value is “confidence 3 (active)”.
Turning to YDPVTGEWKSLAKLPE [KLHL24, Q6TFL4], the “selected by phage display” value with KEAP1 321-609, Q14145 is “confidence 3 (active)”.
The same measure, in the same setting: the value for TTWLHPVTGEAVVTGH [PLEKHA5, Q9HAU0] was “confidence 2 (active)”.
